This note sets out measurements from PubChem BioAssay (EPA / NIEHS).

Records with an inconclusive call do not appear. Activity calls are given as the source filed them. The calls were made as follows, unless noted: active = hit-call score of the fitted dose curve at least 0.9, where 1 is the maximum; inconclusive = response in the unintended direction; inactive = score below 0.9.

A short description of experiment [1]: ATG_TCF_b_cat_CIS: Attagene CIS-FACTORIAL HepG2 Assay for human T-Cell-Factor with beta-catenin (TCF/b-cat) (AID 2282965; active = hit-call score of the fitted dose curve at least 0.9, where 1 is the maximum; inactive = score below 0.9). Particulars: HepG2 TCF/beta-catenin cis-reporter transcription, actives raise or lower the signal. The method in brief:
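Endogenous transcription factor activity is captured through cis-promoter reporter constructs transiently introduced into human HepG2 liver cells. Induced reporter mRNA is measured after 24 h and fitted bidirectionally relative to DMSO.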

Experiment [2] is described as follows: ATG_TAL_CIS: Attagene CIS-FACTORIAL HepG2 Assay for human TAL Basal Promoter (AID 2282966; active = hit-call score of the fitted dose curve at least 0.9, where 1 is the maximum; inactive = score below 0.9;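 also: background control endpoint measuring basal TAL promoter reporter mRNA not a specific factor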). Particulars: HepG2 Attagene cis-factorial TAL promoter reporter; actives raise or lower the signal. The essentials: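 Endogenous transcription-factor activity is sensed in HepG2 cells through transfected cis-promoter reporter constructs. After 24 h dosing, reporter transcripts are quantified by RT-PCR and capillary electrophoresis. Gain or loss of signal is fitted relative to DMSO.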

Experiment [3] can be described thus: ATG_TGFb_CIS: Attagene CIS-FACTORIAL HepG2 Assay for human Transforming Growth Factor (TGF) (AID 2282967; active = hit-call score of the fitted dose curve at least 0.9, where 1 is the maximum; inactive = score below 0.9). Particulars: HepG2 Attagene CIS TGFb reporter, mRNA transcription; actives raise or lower the signal. The essentials: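 HepG2 cells transiently transfected with cis-promoter-driven multiple reporter units measure endogenous TF activity; reporter mRNA quantified at 24 h by RT-PCR, FAM labeling, HpaI digestion and capillary electrophoresis. Bidirectional fit vs DMSO.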

Experiment [4] in a line: ATG_VDRE_CIS: Attagene CIS-FACTORIAL HepG2 Assay for human Vitamin D Receptor Element (VDRE) (AID 2282968; active = hit-call score of the fitted dose curve at least 0.9, where 1 is the maximum; inactive = score below 0.9). The following applies: HepG2 VDRE cis-reporter transcription, actives raise or lower the signal. The essentials:
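Measures endogenous factor activity through cis-element-driven reporter transcripts in transiently transfected HepG2. Cells are treated 24 h; reporter mRNA is quantified by RT-PCR and capillary electrophoresis; fitting is bidirectional.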

Experiment [5] deals with Nuclear receptor subfamily 1 group I member 3 (Homo sapiens) (UniProt Q14994). Briefly: ATG_CAR_TRANS: Attagene TRANS-FACTORIAL HepG2 Assay for human Constitutive Androstane Receptor (CAR) (AID 2282969).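 Also: activators raise reporter mRNA above DMSO so AC50 marks induction.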 The following applies: HepG2 Attagene TRANS-FACTORIAL CAR reporter. The method in brief:
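Signal is reporter mRNA induction relative to DMSO, measured 24 h after dosing by RT-PCR with fluorescent primer extension and capillary electrophoresis. Human HepG2 liver cells carried transiently transfected chimeric NR-Gal4/GAL4-UAS reporter constructs.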

For experiment [6], the target named is Estrogen receptor (Homo sapiens) (UniProt P03372). The experiment is described as follows: ATG_ERa_TRANS: Attagene TRANS-FACTORIAL HepG2 Assay for human Estrogen Receptor alpha (ERa) (AID 2282970). The following applies: HepG2 Attagene TRANS ERa GAL4 reporter, mRNA. The method in brief:
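Transfected HepG2 cells carrying GAL4-UAS-driven reporter units were dosed for 24 hours. Total RNA was reverse-transcribed, reporter sequences PCR-amplified, FAM-labelled, HpaI-digested and resolved by capillary electrophoresis. Increases over DMSO control defined activity.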

Experiment [7] concerns the target Steroid hormone receptor ERR1 (Homo sapiens) (UniProt P11474). Briefly: ATG_ERRa_TRANS: Attagene TRANS-FACTORIAL HepG2 Assay for human Estrogen-Related Receptor alpha (ERRa) (AID 2282971). Particulars: HepG2 Attagene TRANS reporter, ERRa transactivation. The essentials: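 HepG2 cells were transiently transfected with multiple GAL4-UAS reporter units, then dosed with compound for 24 h. Total RNA was reverse-transcribed, reporter cDNA PCR-amplified and fluorescently labelled, and fragments resolved by capillary electrophoresis; induction was compared with DMSO.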

For experiment [8], the target named is X-box-binding protein 1 (Homo sapiens) (UniProt P17861). The experiment is described as follows: ATG_Xbp1_CIS: Attagene CIS-FACTORIAL HepG2 Assay for human X-box Binding Protein 1 (XBP1) (AID 2282972; active = hit-call score of the fitted dose curve at least 0.9, where 1 is the maximum; inactive = score below 0.9). The following applies: HepG2 XBP1 cis-element reporter, Attagene multiplex; actives raise or lower the signal. The method in brief:
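Changes in reporter transcript abundance, read by RT-PCR and capillary electrophoresis, reflect endogenous transcription factor activity. Transfected HepG2 cells received compound for 24 hours; DMSO defined baseline for bidirectional analysis.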

Experiment [9] has as its target Androgen receptor (Homo sapiens) (UniProt P10275). The experiment is described as follows: ATG_AR_TRANS: Attagene TRANS-FACTORIAL HepG2 Assay for human Androgen Receptor (AR) (AID 2282973). Particulars: HepG2 Attagene TRANS-FACTORIAL AR reporter transcription. The method in brief:
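Transfected HepG2, 24 h treatment, chimeric NR-Gal4 driving GAL4-UAS reporters. mRNA induction by RT-PCR/capillary electrophoresis fluorescence; DMSO as negative control and baseline.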

Experiment [10] in a line: ATG_GAL4_TRANS: Attagene TRANS-FACTORIAL HepG2 Assay for GAL4 (Internal Marker) (AID 2282976). The following applies: HepG2 Attagene TRANS GAL4 internal marker reporter. The essentials:
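Fluorescence from capillary electrophoresis of labelled RT-PCR products quantifies reporter mRNA induction after 24 h dosing of HepG2 cells carrying transfected GAL4-UAS reporter transcription units. Vehicle DMSO serves as baseline.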

Experiment [11] concerns the target Estrogen-related receptor gamma (Homo sapiens) (UniProt P62508). Briefly: ATG_ERRg_TRANS: Attagene TRANS-FACTORIAL HepG2 Assay for human Estrogen-Related Receptor gamma (ERRg) (AID 2282977).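 Also: hits increase reporter signal over DMSO so potencies reflect activators.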 Particulars: HepG2 Attagene TRANS reporter, ERRg transactivation. The essentials: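 Exogenous NR-Gal4 chimera activity was assessed in HepG2 cells bearing transfected GAL4-UAS reporters. After 24 h dosing, total RNA underwent RT-PCR, fluorescent primer extension and HpaI digestion before capillary electrophoresis, with gain of signal scored against DMSO.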

Experiment [12] addresses Glucocorticoid receptor (Homo sapiens) (UniProt P04150). The experiment is described as follows: ATG_GR_TRANS: Attagene TRANS-FACTORIAL HepG2 Assay for human Glucocorticoid Receptor (GR) (AID 2282978).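 Also: activators score as hits since higher reporter transcript over DMSO is fitted.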 Particulars: HepG2 Attagene TRANS GR reporter, mRNA transcription. The method in brief: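 Transient MRTU transfection of HepG2 (GAL4-UAS reporters, exogenous NR-GAL4 chimeras), 24 h dosing. Readout: reporter transcript via RT-PCR + capillary electrophoresis fluorescence. Positive direction vs DMSO baseline.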

Experiment [13] deals with Bile acid receptor (Homo sapiens) (UniProt Q96RI1). The experiment is described as follows: ATG_FXR_TRANS: Attagene TRANS-FACTORIAL HepG2 Assay for Farnesoid X Receptor (FXR) (AID 2282979).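 Also: hits raise reporter mRNA above DMSO so AC50 marks FXR activation.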 The following applies: HepG2 Attagene TRANS FXR-GAL4 reporter transcription. The method in brief:
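Chimeric FXR-GAL4 activity in transiently transfected human HepG2 liver cells is scored as induction of reporter mRNA after 24 h of dosing. Detection uses RT-PCR with fluorescent labelling and capillary electrophoresis, with DMSO serving as baseline.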

For experiment [14], the target named is Oxysterols receptor LXR-alpha (Homo sapiens) (UniProt Q13133). The experiment is described as follows: ATG_LXRa_TRANS: Attagene TRANS-FACTORIAL HepG2 Assay for human Liver X Receptor alpha (LXRa) (AID 2282980). Particulars: HepG2 Attagene TRANS reporter, LXRa transactivation. The method in brief:
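Transient HepG2 transfectants, 24 h dosing, RT-PCR/CE mRNA reporter quantitation; gain-of-signal vs DMSO.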

Experiment [15] deals with Oxysterols receptor LXR-beta (Homo sapiens) (UniProt P55055). The experiment is described as follows: ATG_LXRb_TRANS: Attagene TRANS-FACTORIAL HepG2 Assay for human Liver X Receptor beta (LXRb) (AID 2282981). Particulars: HepG2 Attagene TRANS GAL4-LXRb reporter, mRNA. The method in brief:
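After 24 h of chemical treatment, transfected HepG2 cells yield total RNA; reporter cDNA is PCR-amplified, FAM-labelled, HpaI-cut and run on capillary electrophoresis. Signal reflects chimeric LXRb-Gal4 activity on GAL4-UAS reporters.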

Experiment [16] can be described thus: ATG_M_06_TRANS: Attagene TRANS-FACTORIAL HepG2 Assay for M06 Transcription Factor (Internal Marker) (AID 2282983). Particulars: HepG2 Attagene TRANS M06 internal marker reporter. The method in brief: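 Human liver HepG2 cells bearing transiently transfected chimeric NR-GAL4 reporter units were treated with chemicals for 24 h. Total RNA was reverse-transcribed, reporter sequences amplified and labelled, then quantified by capillary electrophoresis. Activity was fitted upward relative to DMSO.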

Experiment [17] is described as follows: ATG_M_32_TRANS: Attagene TRANS-FACTORIAL HepG2 Assay for M32 Transcription Factor (Internal Marker) (AID 2282984).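 Also: transcript level of a background control reporter unit measured by RT-PCR and capillary electrophoresis.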 Particulars: HepG2 Attagene TRANS M32 internal marker reporter. The essentials:
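Cell-based TRANS-format assay in HepG2: exogenous chimeric GAL4 reporter units transiently expressed, compounds applied 24 h. Reporter mRNA detected by RT-PCR plus capillary electrophoresis; this readout is an internal background marker.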

Experiment [18] is described as follows: ATG_M_19_TRANS: Attagene TRANS-FACTORIAL HepG2 Assay for M19 Transcription Factor (Internal Marker) (AID 2282974). The following applies: HepG2 Attagene TRANS-FACTORIAL M19 internal marker reporter. The method in brief: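 24 h chemical exposure of transiently transfected HepG2 (MRTU library). RNA → oligo(dT) RT → PCR → 6-FAM labelling → HpaI cut → CE fluorescence. Positive-direction fit vs DMSO baseline; background internal-marker readout.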

Sequence of X-box-binding protein 1 (Homo sapiens) (P17861 whole entry, looked up): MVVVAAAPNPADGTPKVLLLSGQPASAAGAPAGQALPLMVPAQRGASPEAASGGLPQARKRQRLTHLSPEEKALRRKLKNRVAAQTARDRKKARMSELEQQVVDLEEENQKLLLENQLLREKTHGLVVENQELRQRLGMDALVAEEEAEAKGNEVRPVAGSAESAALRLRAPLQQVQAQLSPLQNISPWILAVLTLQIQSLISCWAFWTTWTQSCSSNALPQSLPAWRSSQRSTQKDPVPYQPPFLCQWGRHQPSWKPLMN
Sequence of Glucocorticoid receptor (Homo sapiens) (P04150 whole entry, looked up, the tested form may be a part): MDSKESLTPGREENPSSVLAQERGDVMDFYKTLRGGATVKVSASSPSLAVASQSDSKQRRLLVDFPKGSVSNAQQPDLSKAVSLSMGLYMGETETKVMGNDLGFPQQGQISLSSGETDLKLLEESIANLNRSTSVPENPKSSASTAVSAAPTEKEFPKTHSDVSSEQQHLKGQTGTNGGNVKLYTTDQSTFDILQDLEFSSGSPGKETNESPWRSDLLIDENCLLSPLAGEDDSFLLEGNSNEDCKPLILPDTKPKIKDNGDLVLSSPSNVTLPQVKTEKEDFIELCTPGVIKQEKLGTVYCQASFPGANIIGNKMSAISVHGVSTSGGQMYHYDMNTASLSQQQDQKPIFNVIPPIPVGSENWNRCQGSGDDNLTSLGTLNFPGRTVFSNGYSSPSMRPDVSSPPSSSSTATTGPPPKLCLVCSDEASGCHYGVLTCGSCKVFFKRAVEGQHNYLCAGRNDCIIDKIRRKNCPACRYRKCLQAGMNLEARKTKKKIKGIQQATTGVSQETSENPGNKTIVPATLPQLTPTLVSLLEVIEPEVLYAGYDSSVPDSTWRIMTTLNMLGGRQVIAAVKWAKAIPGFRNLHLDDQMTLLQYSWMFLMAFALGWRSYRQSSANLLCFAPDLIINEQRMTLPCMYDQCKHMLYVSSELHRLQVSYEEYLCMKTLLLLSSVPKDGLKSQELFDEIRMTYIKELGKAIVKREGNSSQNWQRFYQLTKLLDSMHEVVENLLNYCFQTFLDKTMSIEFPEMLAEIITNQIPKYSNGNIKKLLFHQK
Sequence of Estrogen receptor (Homo sapiens) (P03372 whole entry, looked up, the tested form may be a part): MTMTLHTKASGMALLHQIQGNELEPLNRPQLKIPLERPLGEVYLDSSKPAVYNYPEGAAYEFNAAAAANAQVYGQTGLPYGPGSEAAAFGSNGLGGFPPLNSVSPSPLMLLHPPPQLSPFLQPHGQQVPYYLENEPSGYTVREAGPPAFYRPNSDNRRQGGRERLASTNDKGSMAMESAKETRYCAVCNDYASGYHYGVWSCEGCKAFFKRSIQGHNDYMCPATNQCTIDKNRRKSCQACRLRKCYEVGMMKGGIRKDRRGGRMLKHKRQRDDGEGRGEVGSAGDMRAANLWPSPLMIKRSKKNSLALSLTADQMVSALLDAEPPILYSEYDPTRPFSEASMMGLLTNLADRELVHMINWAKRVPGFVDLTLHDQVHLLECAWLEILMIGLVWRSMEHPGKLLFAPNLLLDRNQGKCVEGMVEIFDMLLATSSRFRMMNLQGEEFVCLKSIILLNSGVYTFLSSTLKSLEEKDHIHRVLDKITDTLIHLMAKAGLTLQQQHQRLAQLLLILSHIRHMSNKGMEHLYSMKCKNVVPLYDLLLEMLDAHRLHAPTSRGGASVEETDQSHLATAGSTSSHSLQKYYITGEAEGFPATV
Sequence of Bile acid receptor (Homo sapiens) (Q96RI1 whole entry, looked up, the tested form may be a part): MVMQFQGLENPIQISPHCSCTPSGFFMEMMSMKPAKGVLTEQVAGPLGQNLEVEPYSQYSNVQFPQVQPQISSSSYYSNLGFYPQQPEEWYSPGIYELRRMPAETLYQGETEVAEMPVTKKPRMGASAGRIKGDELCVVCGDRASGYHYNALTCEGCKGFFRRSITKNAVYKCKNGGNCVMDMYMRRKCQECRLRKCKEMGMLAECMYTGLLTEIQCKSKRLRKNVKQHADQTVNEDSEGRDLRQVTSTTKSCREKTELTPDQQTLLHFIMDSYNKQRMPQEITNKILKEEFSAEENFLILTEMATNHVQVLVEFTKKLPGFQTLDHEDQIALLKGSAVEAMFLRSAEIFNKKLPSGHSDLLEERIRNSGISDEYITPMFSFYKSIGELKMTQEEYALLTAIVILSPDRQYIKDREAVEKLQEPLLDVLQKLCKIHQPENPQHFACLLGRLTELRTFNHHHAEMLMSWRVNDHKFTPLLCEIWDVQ
Sequence of Nuclear receptor subfamily 1 group I member 3 (Homo sapiens) (Q14994 whole entry, looked up, the tested form may be a part): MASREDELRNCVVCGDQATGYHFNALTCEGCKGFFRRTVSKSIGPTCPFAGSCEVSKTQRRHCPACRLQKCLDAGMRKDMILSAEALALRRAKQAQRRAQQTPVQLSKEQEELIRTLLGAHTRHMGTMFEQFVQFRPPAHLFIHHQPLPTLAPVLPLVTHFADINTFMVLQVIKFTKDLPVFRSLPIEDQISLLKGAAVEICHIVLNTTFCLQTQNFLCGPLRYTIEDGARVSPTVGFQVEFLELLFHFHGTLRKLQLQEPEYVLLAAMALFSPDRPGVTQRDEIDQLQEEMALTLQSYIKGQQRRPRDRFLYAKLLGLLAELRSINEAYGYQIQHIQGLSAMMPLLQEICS
Sequence of Androgen receptor (Homo sapiens) (P10275 whole entry, looked up, the tested form may be a part): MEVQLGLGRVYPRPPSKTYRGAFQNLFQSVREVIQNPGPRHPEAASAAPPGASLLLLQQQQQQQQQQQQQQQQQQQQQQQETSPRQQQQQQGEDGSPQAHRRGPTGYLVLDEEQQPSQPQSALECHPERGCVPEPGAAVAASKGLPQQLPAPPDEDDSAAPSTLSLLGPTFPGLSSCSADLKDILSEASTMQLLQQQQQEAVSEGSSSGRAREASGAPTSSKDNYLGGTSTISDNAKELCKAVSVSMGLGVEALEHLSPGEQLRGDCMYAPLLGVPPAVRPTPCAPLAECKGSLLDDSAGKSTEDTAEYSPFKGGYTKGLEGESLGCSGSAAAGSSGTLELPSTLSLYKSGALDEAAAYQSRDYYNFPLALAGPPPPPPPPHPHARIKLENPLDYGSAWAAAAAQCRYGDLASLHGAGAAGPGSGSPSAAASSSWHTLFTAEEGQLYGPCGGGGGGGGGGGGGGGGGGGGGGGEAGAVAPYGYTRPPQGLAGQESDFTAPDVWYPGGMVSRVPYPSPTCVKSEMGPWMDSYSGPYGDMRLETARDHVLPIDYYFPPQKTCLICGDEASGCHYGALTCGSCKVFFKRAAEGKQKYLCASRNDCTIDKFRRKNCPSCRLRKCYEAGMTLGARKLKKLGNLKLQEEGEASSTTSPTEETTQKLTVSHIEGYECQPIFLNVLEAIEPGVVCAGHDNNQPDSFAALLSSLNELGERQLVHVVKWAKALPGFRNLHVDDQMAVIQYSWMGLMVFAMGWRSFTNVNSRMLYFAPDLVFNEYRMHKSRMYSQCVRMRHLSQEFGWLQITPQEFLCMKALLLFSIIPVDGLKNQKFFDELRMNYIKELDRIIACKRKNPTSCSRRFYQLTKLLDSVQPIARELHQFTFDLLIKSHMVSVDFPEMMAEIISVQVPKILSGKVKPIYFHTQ
Sequence of Oxysterols receptor LXR-beta (Homo sapiens) (P55055 whole entry, looked up, the tested form may be a part): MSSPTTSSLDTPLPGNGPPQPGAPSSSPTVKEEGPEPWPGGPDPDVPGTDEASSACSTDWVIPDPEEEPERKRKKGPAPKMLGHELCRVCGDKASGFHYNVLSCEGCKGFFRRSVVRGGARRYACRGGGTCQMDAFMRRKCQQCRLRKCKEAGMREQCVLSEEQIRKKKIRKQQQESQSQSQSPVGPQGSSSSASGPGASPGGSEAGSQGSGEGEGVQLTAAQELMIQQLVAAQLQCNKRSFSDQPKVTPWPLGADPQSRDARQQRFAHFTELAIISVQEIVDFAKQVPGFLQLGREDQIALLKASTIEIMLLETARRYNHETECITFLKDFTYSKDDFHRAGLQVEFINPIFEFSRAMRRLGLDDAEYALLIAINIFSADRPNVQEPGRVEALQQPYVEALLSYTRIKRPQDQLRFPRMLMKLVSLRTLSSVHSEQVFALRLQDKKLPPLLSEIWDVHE
Sequence of Steroid hormone receptor ERR1 (Homo sapiens) (P11474 whole entry, looked up, the tested form may be a part): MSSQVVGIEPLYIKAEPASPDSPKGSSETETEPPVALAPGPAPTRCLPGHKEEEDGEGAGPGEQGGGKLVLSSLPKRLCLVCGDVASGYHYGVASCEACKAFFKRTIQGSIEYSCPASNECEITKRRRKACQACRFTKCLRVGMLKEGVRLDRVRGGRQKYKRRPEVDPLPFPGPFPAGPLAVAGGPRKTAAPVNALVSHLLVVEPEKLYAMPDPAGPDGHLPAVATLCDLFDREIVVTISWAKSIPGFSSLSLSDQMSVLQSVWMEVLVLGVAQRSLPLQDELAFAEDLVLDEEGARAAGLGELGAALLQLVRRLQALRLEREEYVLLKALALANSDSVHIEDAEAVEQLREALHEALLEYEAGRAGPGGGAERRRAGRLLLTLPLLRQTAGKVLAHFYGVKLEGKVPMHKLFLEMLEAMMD
Sequence of Estrogen-related receptor gamma (Homo sapiens) (P62508 whole entry, looked up, the tested form may be a part): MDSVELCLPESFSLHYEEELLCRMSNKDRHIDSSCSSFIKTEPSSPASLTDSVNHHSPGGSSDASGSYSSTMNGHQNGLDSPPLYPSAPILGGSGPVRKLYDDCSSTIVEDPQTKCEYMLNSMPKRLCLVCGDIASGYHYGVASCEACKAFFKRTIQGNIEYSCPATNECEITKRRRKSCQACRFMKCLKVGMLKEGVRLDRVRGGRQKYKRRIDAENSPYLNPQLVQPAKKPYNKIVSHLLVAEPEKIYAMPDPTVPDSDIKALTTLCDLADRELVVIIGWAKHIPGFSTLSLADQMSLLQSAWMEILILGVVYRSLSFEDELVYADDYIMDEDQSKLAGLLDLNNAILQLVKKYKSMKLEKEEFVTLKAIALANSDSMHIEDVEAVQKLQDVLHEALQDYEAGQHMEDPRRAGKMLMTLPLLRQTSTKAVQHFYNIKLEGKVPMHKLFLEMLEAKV

Consider `O=C(O)C(F)(F)OC(F)(F)C(F)(F)OC(F)(F)F`, for which the result in experiment [1], in [2], in experiment [3], in experiment [4], in experiment [5] and in [6] was inactive. In addition, the compound was called inactive in experiment [7], in experiment [8], in experiment [9], in experiment [10], in experiment [11] and in experiment [12]. Moreover, the result in experiment [13], in [14], in experiment [15], in experiment [16] and in experiment [17] was inactive.
`O=c1[nH]c2ccccc2c(=O)o1`: the call in experiment [1], in [2], in [3], in experiment [4], in experiment [5] and in [6] was inactive. Also, the compound was classed as inactive in experiment [8], in experiment [10], in experiment [12] and in experiment [16].
For the compound `CCOc1ccc(C(C)(C)COCc2cccc(Oc3ccccc3)c2)cc1`, the compound was classed as inactive in experiment [1], in experiment [2], in experiment [3], in experiment [5], in experiment [6] and in experiment [8]. For the same compound, the call in [18], in experiment [12], in [13] and in experiment [17] was inactive. Further, the concentration at half-maximal activity (AC50) in experiment [4] is 5.77 µM (active).
In the case of `CCOP(=S)(OCC)SCn1nnc2ccccc2c1=O`, the call in [1], in [2], in experiment [3], in experiment [5], in [7] and in experiment [8] was inactive. The result in experiment [11], in experiment [12] and in [17] was inactive. Besides, the values for the AC50 in experiment [4], in [6] and in experiment [13] were 1.61 µM (active), 3.08 µM (active) and 26.5 µM (active), respectively.
`CCOP(=O)(O)C(N)=O`: the result in [1], in [2], in [3], in [4], in [5] and in experiment [6] was inactive. Besides, the compound was called inactive in experiment [8], in experiment [18], in experiment [10], in experiment [13], in experiment [15] and in experiment [16]. Further, in [17], the result was inactive.

As usually defined, the AC50 is the concentration at which the activity in the assay is half-maximal.
